Experimental data taken from PubChem BioAssay AID1851 (National Center for Advancing Translational Sciences (NCATS), 2009).
The whole screen tested about 16,000 compounds, of which about 5,800 (36%) were called active. Roughly 23% stayed inconclusive and do not appear here. Calls come from the whole dose curve; as a rule, active = well fitted curve in the direction sought with a large enough effect; inconclusive = small, poorly fitted or top-dose-only effect, or effect the other way; inactive = no such curve, though single readings can be large or run the other way. The list shows a part of the results.

Target: Cytochrome P450 2C19 (Homo sapiens) (UniProt P33261)
Experiment: Cytochrome panel assay with activity outcomes
Conditions: recombinant CYP, pro-luciferin dealkylation, luminescence, p450-cyp2c19; series mostly up to 57.1 µM; activity, negative = inhibition: at the top concentration
% is set by controls: 0 for no effect and ±100 for the full control effect.

Cytochrome P450 2C19 (Homo sapiens), sequence (P33261 whole entry, looked up): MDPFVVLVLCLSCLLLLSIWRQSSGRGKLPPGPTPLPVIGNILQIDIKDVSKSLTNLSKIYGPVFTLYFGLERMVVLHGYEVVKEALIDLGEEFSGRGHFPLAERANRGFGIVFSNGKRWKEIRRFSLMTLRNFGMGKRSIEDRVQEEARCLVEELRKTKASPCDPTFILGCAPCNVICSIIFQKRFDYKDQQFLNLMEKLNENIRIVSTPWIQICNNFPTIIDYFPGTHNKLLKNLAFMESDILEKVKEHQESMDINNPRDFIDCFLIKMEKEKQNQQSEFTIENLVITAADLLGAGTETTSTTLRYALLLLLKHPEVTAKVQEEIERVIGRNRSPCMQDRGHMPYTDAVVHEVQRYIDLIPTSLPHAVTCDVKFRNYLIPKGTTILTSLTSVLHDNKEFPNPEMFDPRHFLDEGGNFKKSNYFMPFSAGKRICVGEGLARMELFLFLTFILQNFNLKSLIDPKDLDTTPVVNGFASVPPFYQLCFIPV

activity, negative = inhibition, inactive:
CCCCCCCCCCCCCCC[C@H](O)[C@H](N)CO -7.82%
CCCCC1CC(/C(C)=N/NC(N)=O)OC1=O (centres undefined) -23%
N#CCCn1nnc2ccccc21 -23.8%
CCOC(=O)C(NC(C)=O)C(OC(C)=O)c1cccc(N(CCO)CCO)c1 (centres undefined) -8.77%
CO[C@@H]1COC(=O)C/C=C\[C@@H](C)[C@H](OC)COC(=O)[C@@H](C)COC(=O)C/C=C\[C@H]1C 4.43% [at 11.4 µM]
Cc1cc2c(cc1S(N)(=O)=O)S(=O)(=O)CCC2 13.4% [at 25.6 µM]
COCCCNC(=O)CCC(=O)Nc1ccc2nc(N3CCOCC3)cc(C)c2c1 30.1%
Cc1ccccc1C(=O)NNC(=O)c1ccc(F)cc1 -21.3%
O=C(c1cc(C(F)(F)F)cc(C(F)(F)F)c1)N1CCC[C@@]2(CCN(c3ccncc3)C2)C1 0.411%
O=S(=O)(O)c1cc(N=Nc2cccc3ccccc23)c(O)c2ncccc12 -29.3% [at 11.4 µM]
CCC(=O)NC(NCC1CCCO1)C(Cl)(Cl)Cl (centres undefined) -28.2%
CCCC[C@]1(C2CCCC2)Cc2cc(OCC(=O)O)c(Cl)c(Cl)c2C1=O 14.2%
OCCN(CCO)c1ncnc2nc[nH]c12 -23.9% [at 11.4 µM]
NC(=O)N[C@H]1NC(=O)NC1=O -5.57% [at 25.6 µM]
CC(Oc1ccc(O)cc1)(P(=O)(O)O)P(=O)(O)O 29%
CCC(=O)[C@@]1(C)[C@H](C)C[C@@H]2[C@@H]3CCC4=CC(=O)C=C[C@@]4(C)[C@H]3[C@H](O)C[C@]21C -27.9% [at 25.6 µM]
Cc1ccc(-n2c(SCc3ccc([N+](=O)[O-])cc3)nc3ccccc3c2=O)cc1 -12.2%
O=[N+]([O-])c1ccc(/C=N/Nc2cc(Cl)nc(-c3ccccc3)n2)cc1 17.3%
Nc1nnc(CC(=O)N/N=C/c2cccc([N+](=O)[O-])c2)s1 -11.2%
COc1ccc(NC(=O)N2CCCC3(CCN(C(=O)c4csnn4)CC3)C2)cc1 -7.72%
O=C(O)CCc1nc(-c2ccccc2-n2cccc2)no1 -29.3% [at 11.4 µM]
O=C(O)c1cc(N=Nc2ccc([N+](=O)[O-])cc2)ccc1O -3.05% [at 11.4 µM]
COCC(=O)N1CCN(c2ccc([N+](=O)[O-])cc2)CC1 -7.34%
CC[N+](CC)(CC)CC -13.4%
COc1ccc(S(=O)(=O)NCCC(=O)NCc2ccc(F)cc2)cc1 -27.1%
O=c1c2ccccc2nc2n1CCC2 -19.1%
O=C(O)[C@H]1CCCC[C@@H]1C(=O)Nc1nc2ccccc2[nH]1 26.5% [at 11.4 µM]
Cc1c(/C=N/NC(=O)c2ccc3c(c2)OCO3)cnn1C -22.6%
O=C(O)C[C@H](S)C(=O)O 13.1% [at 11.4 µM]
CNC(=O)c1c(I)c(C(=O)NCC(=O)Nc2c(I)c(C(=O)O)c(I)c(C(=O)NCCO)c2I)c(I)c(N(C)C(C)=O)c1I -35.8% [at 25.6 µM]
COCC(=O)N1CCC2(CCCN(Cc3ccccc3)C2)CC1 22.8%
Nc1ccc(S(=O)(=O)c2ccc(NC(=O)c3cccnc3)cc2)cc1 3.12% [at 11.4 µM]

AC50, active:
CC1=C/C(=C(/c2ccc(O)c(C)c2)c2ccccc2C(=O)O)C=CC1=O 0.00316 µM
COC(=O)c1ccccc1NC(=O)c1ccc(COc2ccc(C)c(C)c2)o1 2 µM
CN1C(=C2C(=O)OC(C)(C)OC2=O)Sc2ccccc21 1 µM
O=C(NC1CCCC1)C1CC(c2ccc(F)cc2)=NO1 (centres undefined) 10 µM
CCCOc1ccc(/C=C/C(=O)Nc2ccc([N+](=O)[O-])cc2C)cc1OC 3.98 µM
N#Cc1cccc(-c2cc(-n3ccnc3)ncn2)c1 0.158 µM
CCOC(=O)C1=C(c2ccccc2)OC(N)=C(C#N)C1c1ccc(Cl)s1 (centres undefined) 0.398 µM
O=C(CSCC(=O)OCn1nnc2ccccc2c1=O)Nc1ccc(Cl)cc1 11.2 µM
CCC(=O)c1ccc(OCc2ccc(C(=O)OC)cc2)c(OC)c1 3.16 µM
Cc1ccc(C)c(S(=O)(=O)NCc2ccc(C(=O)N3CCC(Cc4ccccc4)CC3)cc2)c1 4.47 µM
NCCCCNS(=O)(=O)c1ccc2c(Cl)cccc2c1 0.00251 µM
Clc1ccccc1NN(Cc1ccncc1)c1ccccc1Cl 1.26 µM
COc1cccc(-c2ccc3ncnc(NCc4ccc(OC)cc4OC)c3c2)c1 10 µM
COc1ccc2[nH]cc(CCNc3cc(-c4ccccc4C)ncn3)c2c1 7.94 µM
CCOC(=O)c1cc2sc(C)cc2n1CCCN1C(=O)c2ccccc2C1=O 3.98 µM
CC(=O)NCCNc1ncnc2ccc(-c3ccccc3C)cc12 20 µM
O=C(NCc1ccc(Cl)cc1)c1ccc(Cl)cc1[N+](=O)[O-] 1.26 µM
Nc1ccccc1SCc1csc(-c2ccc(Cl)cc2)n1 0.501 µM
CCOC(=O)C1(S(=O)(=O)c2ccc(Cl)cc2)CCN(Cc2ccc(Cl)cc2)CC1 2.24 µM
Cc1ccc(S(=O)(=O)c2c(C)nn(C(C)(C)C)c2OC(=O)c2cccs2)cc1 1 µM
CC(=O)/C(=C\c1ccccc1F)C(=O)c1ccccc1 2 µM
Cc1ccc(N2C(=O)C(Cl)=C(NCc3ccccc3)C2=O)c(C)c1 3.16 µM
O=C(Nc1cccc(C(F)(F)F)c1)C1CCCN1S(=O)(=O)c1cccc2cccnc12 (centres undefined) 11.2 µM
O=C(CNC(=O)c1ccco1)OC(C(=O)c1ccccc1)c1ccccc1 (centres undefined) 5.62 µM
CCC(C)N1C(=O)S/C(=C/c2ccc(Sc3nc4ccccc4[nH]3)o2)C1=O (centres undefined) 1.12 µM
COc1cccc(-c2ccc3ncnc(NCc4cnc(C)cn4)c3c2)c1 15.8 µM
Cn1c(-c2ccc(F)cc2)cnc1NCc1cccc(F)c1 6.31 µM
COc1cccc(C(=O)N2N=C(c3cccc(OC)c3)CC2(O)C(F)(F)F)c1 (centres undefined) 0.794 µM
Cc1ccc2c(C)nc(Nc3nc(CSc4nc5ccccc5[nH]4)cc(=O)[nH]3)nc2c1 7.08 µM
Clc1ccccc1-c1ccc2ncnc(NCc3cccnc3)c2c1 0.01 µM
CC1=CC(=C2C(=O)c3ccccc3C2=O)C=C(C)N1Cc1ccco1 4.47 µM
CON(c1nc(N(C)C)nc(N(C)C)n1)S(=O)(=O)c1ccccc1Cl 4.47 µM
